Measurements as given in PubChem BioAssay AID624417 (National Center for Advancing Translational Sciences (NCATS), 2012).
Hit rate of the full screen: of about 410,000 compounds, about 6,400 (1.6%) were called active. Another 20% or so got no clear call; they are omitted. The sample as a whole holds a higher share of actives than the screen did. A number with no mark means an inactive call. Calls come from the whole dose curve; as a rule, active = well fitted inhibition curve with a large enough effect; inconclusive = small, poorly fitted or top-dose-only effect; inactive = no such curve, though single readings can be large or run the other way.

molecular target: Glucagon-like peptide 1 receptor (Homo sapiens) (UniProt P43220); assay: qHTS of GLP-1 Receptor Inverse Agonists (Inhibition Mode); details: HEK293 GLP-1R CRE-luciferase, luminescence, 24 h, GLP-1R form is constitutively active; series mostly up to 38.3 µM; activity change, negative = inhibition: at the top concentration; note: nearly all actives have a fitted effect of over 55% in size
Sequence (P43220 whole entry, looked up): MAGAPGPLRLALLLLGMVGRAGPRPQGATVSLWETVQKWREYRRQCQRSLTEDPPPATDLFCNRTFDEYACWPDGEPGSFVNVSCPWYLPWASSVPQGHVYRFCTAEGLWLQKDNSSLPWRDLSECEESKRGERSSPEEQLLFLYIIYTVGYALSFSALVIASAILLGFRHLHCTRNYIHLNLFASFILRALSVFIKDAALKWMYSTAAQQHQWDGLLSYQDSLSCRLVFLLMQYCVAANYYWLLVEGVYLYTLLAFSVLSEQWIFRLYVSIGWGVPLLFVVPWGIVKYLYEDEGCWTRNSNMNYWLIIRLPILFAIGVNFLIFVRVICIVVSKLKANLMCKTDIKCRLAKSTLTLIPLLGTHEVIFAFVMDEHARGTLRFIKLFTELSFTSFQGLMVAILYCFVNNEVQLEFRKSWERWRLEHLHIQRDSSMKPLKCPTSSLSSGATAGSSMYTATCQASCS
In short: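 Stable HEK293 clone (constitutively active GLP-1R + cAMP-response luciferase); 200 cells/uL plated, 12 h pre-culture, compound 24 hr, 37 deg C/5% CO2; detection reagent 12 min RT; luminescence.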
% is set by controls: 0 for no effect and ±100 for the full control effect; potency is the fitted concentration of half-maximal effect.

SMILES | activity change, negative = inhibition | Potency
Cc1sc2ncnc(SCC(=O)NC3CCS(=O)(=O)C3)c2c1C (stereo not drawn) | -8.39% | 
O=C(Nc1cccc(Cc2ccccc2)c1)Nc1ccc2nc([C@@H]3O[C@H](CO)[C@@H](O)[C@H](O)[C@H]3O)[nH]c2c1 | 4.05% | 
COc1c(Cl)cc(C(=O)Nc2ccc(Cl)cn2)cc1Cl | 8.31% | 
COc1cc(C(O)c2nc(-c3cccc(C(=O)O)c3)cs2)ccc1F (stereo not drawn) | 30.9% | 
CCc1ccc(N(CC(=O)NCc2cccnc2)S(=O)(=O)c2ccccc2)cc1 | -16.9% | 
COC(=O)C[C@@H]1C=C[C@@H](NC(=O)c2ccc3c(c2)OCO3)[C@@H](CO)O1 | 22.2% | 
Cc1nccn1-c1ccc(NC(=O)[C@H]2O[C@@H](n3ccc(=O)[nH]c3=O)[C@H](O)[C@@H]2O)cc1 | 8.26% | 
Cc1ccccc1N1CCN(S(=O)(=O)c2ccc3ccccc3c2)CC1 |  | 10 µM (active)
CCOC(=O)c1c(NC(=O)COC(=O)c2ccc(S(=O)(=O)C(F)F)cc2)sc(C(=O)N(C)C)c1C | 12.2% | 
COc1cccc(NC(=O)C2(C)CCN2C(=O)CCC2CCCC2)c1 (stereo not drawn) | -23.3% | 
COc1ccc(C(=O)OCC(=O)N2CC(=O)Nc3ccccc32)cc1Br | 17.7% | 
O=C(c1cccs1)N1C[C@H](n2cc(C3CC3)nn2)[C@@H](O)C[C@@H]1c1ccccc1 | -2.08% | 
Cc1ccccc1-c1nc(CS(=O)(=O)CC(=O)NC(C)c2ccccc2)c(C)o1 (stereo not drawn) |  | 4.47 µM (active)
O=C(CNC(=O)N1CC(=O)Nc2ccccc21)Nc1ccc(Br)cc1F | -10.9% | 
Cc1ccc(OCc2nnc(SC3CCc4ccccc4C3=O)n2C)cc1 (stereo not drawn) |  | 7.08 µM (active)
CCc1oc(-c2ccc(OC)cc2)c(C(=O)OCCCCCO)c1C(C)OCCO (stereo not drawn) | 6.05% | 
COc1cccc(NC(=O)CN2CCN(c3nc(-c4cccc(OC)c4)cs3)CC2)c1 |  | 10 µM (active)
CC(=O)Nc1ccc(NC(=O)c2cc3sccc3n2Cc2ccc(F)cc2)cc1 | -19.9% | 
CCC1CCCCN1CCCNC(=O)C1CCC(Cn2c(=O)[nH]c3ccccc3c2=O)CC1 (stereo not drawn) | 0% | 
COC(=O)c1ccc2nc(-c3cccc(Br)c3)c(Cc3ccc(OC)cc3C)n2c1 | -12% | 
Nc1nc(CSc2nnnn2-c2ccccc2)nc(Nc2ccccc2)n1 | 25.2% | 
COc1ccc([C@H]2N[C@]3(CCCN(CC4CCCCC4)C3=O)[C@H]3C(=O)N(C)C(=O)[C@@H]23)cc1 | -0.512% | 
COc1ccc(NC(=O)c2cc(-c3ccc(C)o3)nc3ccccc23)cc1 | -24.4% | 
CC1CCCN(CC(O)COCc2ccccc2)C1 (stereo not drawn) | -6.19% | 

SMILES | activity change, negative = inhibition | Potency
CCCc1ccc(-c2csc(NC(=O)Cc3cccs3)n2)cc1 | -59.4% | 
Cc1ccc(OCc2n[nH]c(=S)n2-c2ccccc2)cc1 | -15.4% | 
O=C1CCC(C(=O)OCC(=O)Nc2ccc(OC(F)F)cc2)=NN1 | 0.906% | 
CC(=O)Nc1ccc(C=Cc2ccc([N+](=O)[O-])cc2)cc1 | 9.15% | 
CN(C)C1CN(Cc2cn(Cc3ccccc3)nn2)S(=O)(=O)C1 (stereo not drawn) | 8.92% | 
C[C@@H]1CN([C@@H](C)CO)C(=O)CCCn2cc(nn2)CO[C@H]1CN(C)S(=O)(=O)c1ccc(-n2cccn2)cc1 | 16.2% | 
Cc1c(Br)cc(C(=O)N2CCCCCC2)c(C)c1C |  | 10 µM (active)
C[C@H]1CN([C@@H](C)CO)C(=O)CCCn2cc(nn2)CO[C@@H]1CN(C)S(=O)(=O)c1ccccc1C#N | 6.64% | 
CSc1ccc(CNC(=O)C2(C)CCCN2C)cc1 (stereo not drawn) | 9.89% | 
CCc1nc2ccc(C(=O)N3CCC(O)(Cc4ccccc4)CC3)cn2c1N(C)C(=O)Cc1ccccc1 | -20% | 
CCOC(=O)C1(CCOc2ccccc2)CCN(Cc2ccc(C#CCCO)cc2)CC1 |  | 7.94 µM (active)
CCOC(=O)C1CCCN(C(=O)c2ccc(N(C)C)cc2)CC1 (stereo not drawn) | 18.7% | 
Cc1cccc(CN2CCN(C3CN(Cc4cn(Cc5cc(C)cc(C)c5)nn4)S(=O)(=O)C3)CC2)c1 (stereo not drawn) | -3.31% | 
COc1cc(Nc2nc(-c3ccc(OC)c(OC)c3)nc3ccccc23)cc(OC)c1 |  | 11.2 µM (active)
Oc1ccc(N2CCN(C(=S)NCc3ccccc3)CC2)cc1 | -61.1% | 
CCOc1cccc(C(=O)Nc2nnc(-c3cccs3)s2)c1 | 25.6% | 
CCOc1ccc(CN2CCCN(C)CC2)cc1 | -20.5% | 
Cn1cc(CCC(=O)N2CCCC(C(=O)c3ccc(C(C)(C)C)cc3)C2)cn1 (stereo not drawn) |  | 10 µM (active)
CCCC(=O)N1CCC1(C)C(=O)Nc1ccc(-n2cncn2)cc1 (stereo not drawn) | 14.1% | 
NS(=O)(=O)c1cccc(NC(=O)CSc2nc3ccccc3n2-c2ccccc2)c1 | 33.1% [at 7.66 µM] | 
O=C(CSc1nc(Nc2ccccc2)nc(N2CCOCC2)n1)Nc1cc(Cl)ccc1O |  | 5.62 µM (active)
CCCS(=O)(=O)NC(=O)C1(C)CCCN(C(=O)c2cc(C)on2)C1 (stereo not drawn) | 8.84% | 
CC[C@@H]1CC2=C(C(=O)OC(C)(C)O2)[C@@H](CC)O1 | 26.8% | 
O=C(Nc1ccc(S(=O)(=O)Nc2nccs2)cc1)c1cc(-c2ccncc2)nc2ccccc12 | 3.63% | 
